NALP3 yeast inh: inhibitors of NALP3 inflammasome in yeast | AID 2825 | hit rate 0.39% among 330,000 | Yeast reconstituted NLRP3/ASC/caspase-1, beta-gal luminescence, 24 h | inhibition, % at 10 µM;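 active means inhibition of 50% or more; inactive means inhibition below 50%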
TIM10 inh: TIM10 yeast growth inhibition | S. cerevisiae TIM10 strain growth, BacTiter-Glo luminescence, 24 h | inhibition, % at 10 µM | hit rate 1.4% among 330,000 | AID 463195;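 active means inhibition of 40% or more at the single tested concentration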;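 further: wild-type TIM10 isogenic control strain grown at permissive 25 °C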
tim10-1 inh: inhibits growth of tim10-1 mutant yeast; S. cerevisiae tim10-1 ts strain growth, BacTiter-Glo, 24 h; inhibition, % at 20 µM; hit rate 2.2% among 330,000;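 active means inhibition of at least 40%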;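 further: mutant grown at 25 °C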
tim23-1 inh: inhibits growth of tim23-1 mutant yeast; S. cerevisiae tim23-1 growth, BacTiter-Glo luminescence, 24 h; inhibition, % at 20 µM; hit rate 1.3% among 330,000; AID 463212;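 active means growth inhibition of the mutant yeast at or above 50%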;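 further: temperature-sensitive mutant grown at 25 °C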
SKKanGAS inh: inhibitors of SKKanGAS S. pyogenes growth in kanamycin (SK-promoter or general growth effect) | hit rate 1.3% among 300,000 | inhibition, % at 7.5 µM | BacTiter-Glo, 6 h | AID 1662;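 active means mean replicate score, as percent of positive control median, at least 50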;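 further: strain carries kanamycin resistance gene driven by streptokinase promoter and grows in 40 µg/ml kanamycin; loss of luminescence reflects streptokinase promoter inhibition or plain growth inhibition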
PfHsp90 set2: reduces growth (ATP signal) of yeast expressing P. falciparum Hsp90. AID 504621. inhibition, % at 9.4 µM. S. cerevisiae expressing PfHsp90, BacTiter-Glo ATP, 48 h; yeast lacking PDR1 and PDR3 efflux regulators. hit rate 0.32% among 310,000;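 active means every replicate shows inhibition above about 80%, whatever the replicate mean, limit read from the data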
tim10-1 confirm: tim10-1 yeast growth inhibition, confirmed. shares compounds with tim10-1 inh. AID 463213. hit rate 56% among 7,400. S. cerevisiae tim10-1 ts strain growth, BacTiter-Glo, 24 h. inhibition, % at 20 µM;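 active means inhibition of yeast growth at or above a set limit in either of two repeat tests at 20 µM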;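 further: tim10-1 mutant grown at permissive 25 °C to find synthetic lethal compounds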
tim10 confirm: confirmation of TIM10 yeast growth inhibitors | shares compounds with TIM10 inh | S. cerevisiae tim10 strain growth, BacTiter-Glo luminescence, 24 h | inhibition, % at 10 µM | hit rate 63% among 4,600 | AID 463215;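 active means inhibition of yeast growth at or above a set limit in either of two replicates at 10 µM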; further: this counterscreen used the strain with wild-type TIM10
tim23-1 conf: tim23-1 yeast growth inhibition, confirmed. shares compounds with tim23-1 inh. S. cerevisiae tim23-1 growth, BacTiter-Glo luminescence, 24 h. inhibition, % at 20 µM. hit rate 83% among 4,400. AID 463218;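 active means inhibition above about 39% in either of two replicate wells at 20 µM, limit read from the data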;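 further: temperature-sensitive tim23-1 mutant grown at 25 °C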
A number is an active result. This is a sample that favours compounds with a hit; in the whole collection about 4.6% have one here.

How did O=C(NC(=S)Nc1ccccc1)c1cc(-c2ccccc2)nc2ccccc12 do in these assays?
NALP3 yeast inh: inactive; TIM10 inh: inactive; tim10-1 inh: inactive; tim23-1 inh: inactive; SKKanGAS inh: inactive; PfHsp90 set2: inactive

What do the screens show for `COc1cc(C)c(C)cc1S(=O)(=O)NC1CC(C)(C)NC(C)(C)C1`?
NALP3 yeast inh: inactive; TIM10 inh: inactive; tim10-1 inh: inactive; tim23-1 inh: inactive; SKKanGAS inh: inactive; PfHsp90 set2: inactive

What do the screens show for `O=C(Nc1ccc(OCC(F)(F)C(F)F)c(C(F)(F)F)c1)c1ccccc1O`?
NALP3 yeast inh: inactive; TIM10 inh: 62; tim10-1 inh: 81; tim23-1 inh: 54; SKKanGAS inh: 81; PfHsp90 set2: inactive; tim10-1 confirm: 76; tim10 confirm: inactive; tim23-1 conf: 69

How did O=C(N/N=C/c1ccc([N+](=O)[O-])o1)c1cn2ccc3ccccc3c2n1 do in these assays?
NALP3 yeast inh: inactive; TIM10 inh: 59.6; tim10-1 inh: 59.4; tim23-1 inh: 73.7; SKKanGAS inh: inactive; PfHsp90 set2: inactive; tim10-1 confirm: 72.2; tim10 confirm: 78.3; tim23-1 conf: inactive

Results for CCc1c(C2(O)CCCCC2)[nH]c2cc(C(F)(F)F)ccc12 ?
NALP3 yeast inh: inactive; TIM10 inh: 51; tim10-1 inh: inactive; tim23-1 inh: 67; SKKanGAS inh: inactive; PfHsp90 set2: inactive; tim10 confirm: 61; tim23-1 conf: inactive

Results for CCOc1ccc(Br)cc1S(=O)(=O)Nc1cccc(S(=O)(=O)N2CCOCC2)c1 ?
PfHsp90 set2: inactive

What do the screens show for `CC(=O)Oc1ccc(-c2cccc(C(=O)OCC(=O)N(C)c3ccccc3)c2)cc1`?
NALP3 yeast inh: inactive; TIM10 inh: inactive; tim10-1 inh: 46; tim23-1 inh: 50; SKKanGAS inh: inactive; PfHsp90 set2: inactive; tim10-1 confirm: 34; tim23-1 conf: inactive

What do the screens show for `O=S(=O)(c1ccc(NC(=S)N/N=C/c2ccc(Oc3ccccc3)cc2)cc1)N1CCOCC1`?
NALP3 yeast inh: inactive; TIM10 inh: inactive; tim10-1 inh: inactive; tim23-1 inh: inactive; SKKanGAS inh: inactive; PfHsp90 set2: inactive

What do the screens show for `CCOc1ccc(C(=O)C(C)OC(=O)Cn2c(C)csc2=O)cc1` (configuration not stated)?
NALP3 yeast inh: inactive; TIM10 inh: inactive; tim10-1 inh: inactive; tim23-1 inh: inactive; SKKanGAS inh: inactive; PfHsp90 set2: inactive

Results for O=[N+]([O-])c1ccc(NCc2ccc(Cl)cc2)nc1 ?
NALP3 yeast inh: inactive; TIM10 inh: inactive; tim10-1 inh: inactive; tim23-1 inh: inactive; SKKanGAS inh: inactive; PfHsp90 set2: inactive

Results for CCOc1ccc(N(CC(=O)NC2CCCCC2)C(=O)CCC(=O)Nc2ccccn2)cc1 ?
NALP3 yeast inh: inactive; TIM10 inh: inactive; tim10-1 inh: inactive; tim23-1 inh: inactive; SKKanGAS inh: inactive; PfHsp90 set2: inactive

Results for CCOC(=O)c1ccc(NC(=O)c2nc[nH]c2C(=O)N[C@@H](CC(C)C)C(=O)OC(C)(C)C)cc1 ?
NALP3 yeast inh: inactive; TIM10 inh: inactive; tim10-1 inh: inactive; tim23-1 inh: inactive; SKKanGAS inh: inactive; PfHsp90 set2: inactive

Results for Cc1c(C(=O)OCC(=O)N(C)c2ccccc2)oc2ccccc12 ?
NALP3 yeast inh: inactive; TIM10 inh: inactive; tim10-1 inh: 49; tim23-1 inh: 56; SKKanGAS inh: inactive; PfHsp90 set2: inactive; tim10-1 confirm: 44; tim23-1 conf: 60

What do the screens show for `CC1=NOC(=O)/C1=C\c1ccc(-c2cc(Cl)ccc2Cl)o1`?
NALP3 yeast inh: inactive; TIM10 inh: inactive; tim10-1 inh: 51; tim23-1 inh: 79; SKKanGAS inh: inactive; PfHsp90 set2: inactive; tim10-1 confirm: inactive; tim23-1 conf: 68

What do the screens show for `COc1ccccc1OCC(=O)N(Cc1nc(-c2ccccc2)no1)C1CCCCC1`?
NALP3 yeast inh: inactive; TIM10 inh: inactive; tim10-1 inh: 42; tim23-1 inh: 52; PfHsp90 set2: inactive; tim10-1 confirm: 31; tim23-1 conf: 51

Results for CN1C(=O)C(CC(=O)NC2CCCCC2)SC1=Nc1ccccc1 (configuration not stated) ?
NALP3 yeast inh: inactive; TIM10 inh: inactive; tim10-1 inh: inactive; tim23-1 inh: inactive; SKKanGAS inh: inactive; PfHsp90 set2: inactive

What do the screens show for `CCOC(=O)CSC1=NC(=O)/C(=C/c2ccc(OC)cc2)S1`?
NALP3 yeast inh: inactive; TIM10 inh: 59; tim10-1 inh: 40; tim23-1 inh: 90; SKKanGAS inh: inactive; PfHsp90 set2: inactive; tim10-1 confirm: 70; tim10 confirm: inactive; tim23-1 conf: 39

Results for O=C1c2ccccc2-c2onc3ccc(Oc4ccccc4)c1c23 ?
NALP3 yeast inh: inactive; TIM10 inh: 57; tim10-1 inh: 76; tim23-1 inh: 77; SKKanGAS inh: inactive; PfHsp90 set2: inactive; tim10-1 confirm: 59; tim10 confirm: 68; tim23-1 conf: 85

How did COc1cc(C(=O)Nc2ccccc2N2CCCCC2)cc(OC)c1OC do in these assays?
NALP3 yeast inh: inactive; TIM10 inh: inactive; tim10-1 inh: inactive; tim23-1 inh: inactive; SKKanGAS inh: inactive; PfHsp90 set2: inactive

Results for O=C(CS(=O)c1ccccc1[N+](=O)[O-])Oc1ccc(Br)cc1 (configuration not stated) ?
NALP3 yeast inh: inactive; TIM10 inh: 51.1; tim10-1 inh: 81.1; tim23-1 inh: inactive; SKKanGAS inh: inactive; PfHsp90 set2: inactive; tim10-1 confirm: 64.2; tim10 confirm: 54.5

How did CC(C)(C)C1C/C(=C/c2ccccn2)C(=O)/C(=C/c2ccccn2)C1 (configuration not stated) do in these assays?
NALP3 yeast inh: inactive; TIM10 inh: 69; tim10-1 inh: 66; tim23-1 inh: 68; SKKanGAS inh: inactive; PfHsp90 set2: 100; tim10-1 confirm: 70; tim10 confirm: 75; tim23-1 conf: inactive

What do the screens show for `Cc1cccc(NC(=O)CSc2c3c(nc4ccccc24)CCC3)n1`?
NALP3 yeast inh: inactive; TIM10 inh: inactive; tim10-1 inh: inactive; tim23-1 inh: inactive; SKKanGAS inh: inactive; PfHsp90 set2: inactive

How did O=C(Nc1scc(-c2ccc(F)cc2)c1C(=O)O)c1ccco1 do in these assays?
NALP3 yeast inh: inactive; TIM10 inh: inactive; tim10-1 inh: inactive; tim23-1 inh: inactive; SKKanGAS inh: inactive; PfHsp90 set2: inactive

How did Cc1ccc(C)c(N(CC(=O)NC(C)(C)C)C(=O)CCC(=O)Nc2nccs2)c1 do in these assays?
NALP3 yeast inh: inactive; TIM10 inh: inactive; tim10-1 inh: inactive; tim23-1 inh: inactive; SKKanGAS inh: inactive; PfHsp90 set2: inactive

What do the screens show for `C=CCNc1nc(N)c([N+](=O)[O-])c(NCCO)n1`?
NALP3 yeast inh: inactive; TIM10 inh: inactive; tim10-1 inh: inactive; tim23-1 inh: inactive; SKKanGAS inh: inactive; PfHsp90 set2: inactive

Screens deposited in PubChem BioAssay by several laboratories.
